Inconclusive results are not listed. Activity calls are given as the source filed them. The call rests on the fitted dose curve.
Test: qHTS assay to identify small molecule agonists of the endoplasmic reticulum stress response signaling pathway - cell viability counter screen (AID 1159517); further: nearly all actives have a fitted effect of over 50% in size
Conditions: ESRE-bla HeLa viability, CellTiter-Glo luminescence, 5 h; series mostly up to 61 µM
Source text: U.S. Tox21 Program National Center for Advancing Translational Sciences [NCATS] NIH Chemical Genomics Center [NCGC] U.S. Environmental Protection Agency [EPA] National Institutes of Environmental Health Sciences [NIEHS] National Toxicology Program [NTP] U.S. Food and Drug Administration [FDA] Tox21 Assay Overview: Endoplasmic Reticulum (ER) plays an important role in cellular signaling, protein folding/maturation, stress response, lipid biosynthesis, calcium storage and release etc. Under stress conditions, proteins in ER misfold or unfold, and leading to the expression of ER stress responsive genes. ER stress has been associated with a variety of pathophysiological conditions such as cancer, inflammation, neurodegenerative diseases, diabetes, ischemic heart disease etc. To identify the compounds that induce ER stress response, an ER stress reporter cell line, CellSensor ESRE-bla HeLa (Life Technologies, Carlsbad, CA) containing a beta-lactamase reporter gene under control of the Endoplasmic reticulum Stress Response Element (ESRE) was used to screen Tox21 10K compound library. The cytotoxicity of the Tox21 compound library against the ESRE-bla HeLa cell line was tested in parallel by measuring cell viability using the CellTiter-Glo assay in the same wells.
Tox21 Assay Protocol Summary: ESRE-bla HeLa cells were dispensed at 1,500 cells/6 uL of assay medium per well into black wall/clear-bottom 1536-well plates using a Multidrop Combi (ThermoFisher Scientific, Waltham, MA) dispenser. After the assay plates were incubated at 37 C and 5% CO2 for an overnight, 23 nL of compounds dissolved in DMSO, positive controls or DMSO only was transferred to the assay plate by a Pintool station (Kalypsys, San Diego, CA). The assay plates were incubated at 37 C and 5% CO2 for 5 hr. One uL of LiveBLAzer B/G FRET substrate (Life Technologies) was added using a FRD (Flying Reagent Dispenser, Aurora Discovery, San Diego, CA) and the plates were incubated at room temperature for 2 hr. Fluorescence intensity (405 nm excitation, 460 nm and 530 nm emissions) was measured using an Envision plate reader (PerkinElmer, Shelton, CT). For cytotoxicity, 4 ul/well of CellTiter-Glo reagent was added into the assay plates using an FRD. After 30 min incubation at room temperature, the luminescence intensity was measured using a ViewLux plate reader (PerkinElmer).
In the case of `CN(C)CCCCCCN(C)C`, the outcome is reported as “inactive”.
For `Nc1ccn([C@@H]2O[C@H](CO)[C@@H](O)C2(F)F)c(=O)n1`, the outcome was “inactive”.
In the case of `CCN1C=CN(C)C1C` (stereo not given), the outcome is reported as “inactive”.
With `CCCCCC(C)N` (stereo not given) the outcome was “inactive”.
In the case of `CCC1C(=O)OCC1Cc1cncn1C` (stereo not given), the outcome is reported as “inactive”.
With `CCCCCCCCN1CCCC1=O` the outcome was “inactive”.
With `CCC(C)(CCCC(C)C)OC(C)=O` (stereo not given) the outcome was “inactive”.
For `CC(C)NNC(=O)c1ccncc1`, the outcome was “inactive”.
For `CN(C)CCCN(C)CCCN(C)C`, the outcome was “inactive”.
With `CCCc1ncc(C[n+]2ccccc2C)c(N)n1` the outcome was “inactive”.
For `O=[N+]([O-])c1cncn1CCN1CCOCC1`, the outcome was “inactive”.
In the case of `CCCCCC(=O)OCCc1ccccc1`, the outcome is reported as “inactive”.
In the case of `Cc1cccc(C)c1NC(=O)CC12CCCN1CCC2`, the outcome is reported as “inactive”.
With `CCCCCCCCCCCCSC` the outcome was “inactive”.
With `CCCOC(=O)CC` the outcome was “inactive”.
With `O=C(O)c1cc(C(=O)O)cc(C(=O)O)c1` the outcome was “inactive”.
For `O=C(O)CNC(=O)c1ccc(CO)o1`, the outcome was “inactive”.
For `CN(C)[C@@H]1C(=O)C(C(=O)NCN2CCCC2)=C(O)[C@@]2(O)C(=O)C3=C(O)c4c(O)cccc4[C@@](C)(O)C3C[C@@H]12` (stereo not given in full), the outcome was “inactive”.
For `O=S(=O)(O)c1cccc2ccccc12`, the outcome was “inactive”.
For `COc1ccnc(CS(=O)c2nc3cc(OC(F)F)ccc3[nH]2)c1OC` (stereo not given), the outcome was “inactive”.
In the case of `NC(=O)N[C@@H](CCC(=O)O)C(=O)O`, the outcome is reported as “inactive”.
With `NCCCC[C@H](N[C@@H](CCc1ccccc1)C(=O)O)C(=O)N1CCC[C@H]1C(=O)O` the outcome was “inactive”.
With `[Ca+2]` the outcome was “inactive”.
In the case of `CN(C)C(=O)Oc1ccc[n+](C)c1`, the outcome is reported as “inactive”.
In the case of `CC(CO)(CO)[N+](=O)[O-]`, the outcome is reported as “inactive”.
In the case of `c1coc(CNc2ncnc3nc[nH]c23)c1`, the outcome is reported as “inactive”.
In the case of `c1ccc(CCc2ccccc2)cc1`, the outcome is reported as “inactive”.
In the case of `CC1OC1C1CCC2(C)OC2C1` (stereo not given), the outcome is reported as “inactive”.
With `CC(=O)N1C[C@H](O)C[C@H]1C(=O)O` the outcome was “inactive”.
With `COCCOC[C@H](CC1(C(=O)NC2CCC(C(=O)O)CC2)CCCC1)C(=O)Oc1ccc2c(c1)CCC2` (stereo not given in full) the outcome was “inactive”.
In the case of `CC[N+](C)(CC)CCOC(=O)C1c2ccccc2Oc2ccccc21`, the outcome is reported as “inactive”.
For `CC1=NS(=O)(=O)c2cc(Cl)ccc2N1`, the outcome was “inactive”.
For `CCCCS(=O)(=O)N[C@@H](Cc1ccc(OCCCCC2CCNCC2)cc1)C(=O)O`, the outcome was “inactive”.
In the case of `C[N+]12CCC(CC1)C(OC(=O)C(O)(c1ccccc1)c1ccccc1)C2` (stereo not given), the outcome is reported as “inactive”.
In the case of `FB(F)F`, the outcome is reported as “inactive”.
With `CCCO[Si](OCCC)(OCCC)OCCC` the outcome was “inactive”.
For `CC1(C)[C@@H]2CC[C@@]1(C)[C@H](O)C2`, the outcome was “inactive”.
For `O=C(O)CCSCCC(=O)O`, the outcome was “inactive”.
For `C[C@H]1C[C@H]2[C@@H]3CCC4=CC(=O)C=C[C@]4(C)[C@H]3C(=O)C[C@]2(C)[C@@]1(O)C(=O)CO`, the outcome was “inactive”.
For `O=S(=O)(O)c1cc(O)c(O)c(S(=O)(=O)O)c1`, the outcome was “inactive”.
